Screening results (PubChem)
IL1B secr inh: inflammasome signaling inhibition, IL-1 beta readout; THP-1 LPS/ATP IL-1B secretion, AlphaLISA, 16 h; active compounds read low; activity change, % at 57.5 µM; hit rate 4.7% among 360,000; in the data active = activity change below about -50%; inconclusive = mostly about -30% to -49%; note: % is set by controls: 0 for no effect and ±100 for the full control effect
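THP-1 cells pretreated 1 hr with compounds (up to 57.5 uM final), then stimulated with LPS (250 ng/mL final) plus ATP (1.25 mM final); secreted IL-1B measured by AlphaLISA after 16 hr, decreased signal indicating inhibition.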
TGFb inhibitor: blocks TGF-b signaling; HepG2 CAGA-GFP TGF-b/SMAD3 reporter, GFP fluorescence, 18 h; TGF-beta stimulated, 500 pg/mL final; Potency, µM (top dose mostly 46.1 µM), for the others: at the top dose activity, negative = inhibition, most hits filed as inhibitors; hit rate 1.2% among 410,000; note: potency is the fitted concentration of half-maximal effect; % is set by controls: 0 for no effect and ±100 for the full control effect; nearly all actives have a fitted effect of over 65% in size
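Smad-responsive CAGA-GFP expression was quantified in HEPG2 cells exposed to compounds and 500 pg/mL final TGF-beta for 18 h at 37 degrees C; unstimulated wells defined full inhibition.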
DT40 TDP1 no CPT: qHTS for Inhibitors of human tyrosyl-DNA phosphodiesterase 1 (TDP1): qHTS in cells in absence of CPT; DT40 Tdp1-/- hTDP1 cells, no CPT, ATP luminescence, 48 h; Potency, µM (titrated, usually from 46.2 µM), for the others: at the top dose activity change, negative = growth inhibition, usual class: inhibitors; hit rate 15% among 420,000; AID 686978, 2013; note: potency is the fitted concentration of half-maximal effect; % is set by controls: 0 for no effect and ±100 for the full control effect; nearly all actives have a fitted effect of over 55% in size
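Chicken DT40 Tdp1-/- cells complemented with human TDP1, screened without camptothecin (DMSO vehicle only), 400 cells/well. Compounds pin-transferred, cells incubated at 37 °C for at least 48 hr. Growth read as ATP-dependent luminescence (CellTiter-Glo, 30 min at RT).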
HepG2 tox: counter-screen for TGF-b inhibitors: cytotoxicity in HepG2 cells | hit rate 0.76% among 410,000 | HepG2 CAGA-GFP viability, ATP luminescence, 18 h | Potency, µM (highest dose often 46.1 µM), for the others: at the highest dose activity change, negative = cytotoxicity, hits mostly cytotoxic; note: potency is the fitted concentration of half-maximal effect
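CellTiter-Glo luminescence gave cytotoxicity after 18 hours at 37 degrees C. The cells were HepG2 CAGA-GFP in 1% FBS DMEM, stimulated with 500 pg/mL TGF-beta after compound addition. %Activity was normalised to no-cell wells (complete cell-killing) and DMSO (no toxicity), and curves were fitted and classified.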
TDP1 cell CPT: growth inhibition of DT40 Tdp1-/-;hTDP1 cells with camptothecin (screen for TDP1 inhibitors). chicken DT40 Tdp1-/-;hTDP1 cells + 20 nM CPT, ATP luminescence, 48 h. hit rate 12% among 420,000. Potency, µM (doses to about 46.2 µM), for the others: top-dose activity change, negative = growth inhibition, usual class: inhibitors. AID 686979; note: potency is the fitted concentration of half-maximal effect; % is set by controls: 0 for no effect and ±100 for the full control effect; nearly all actives have a fitted effect of over 55% in size
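Cell growth measured by CellTiter-Glo luminescence after a minimum 48 h, 37 C compound exposure with 20 nM CPT in Tdp1-knockout DT40 cells stably expressing hTDP1, seeded 400/well; qHTS titration format.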
TDP1 inh: blocks human tyrosyl-DNA phosphodiesterase 1; Q9NUW8; recombinant TDP1, AlphaScreen DNA substrate cleavage; Potency, µM (highest dose often 130 µM), without a hit: at the highest dose activity change, negative = inhibition, most hits filed as inhibitors; hit rate 0.28% among 350,000; AID 485290; note: potency is the fitted concentration of half-maximal effect; % is set by controls: 0 for no effect and ±100 for the full control effect; nearly all actives have a fitted effect of over 40% in size
Target sequence (Q9NUW8 whole entry, looked up): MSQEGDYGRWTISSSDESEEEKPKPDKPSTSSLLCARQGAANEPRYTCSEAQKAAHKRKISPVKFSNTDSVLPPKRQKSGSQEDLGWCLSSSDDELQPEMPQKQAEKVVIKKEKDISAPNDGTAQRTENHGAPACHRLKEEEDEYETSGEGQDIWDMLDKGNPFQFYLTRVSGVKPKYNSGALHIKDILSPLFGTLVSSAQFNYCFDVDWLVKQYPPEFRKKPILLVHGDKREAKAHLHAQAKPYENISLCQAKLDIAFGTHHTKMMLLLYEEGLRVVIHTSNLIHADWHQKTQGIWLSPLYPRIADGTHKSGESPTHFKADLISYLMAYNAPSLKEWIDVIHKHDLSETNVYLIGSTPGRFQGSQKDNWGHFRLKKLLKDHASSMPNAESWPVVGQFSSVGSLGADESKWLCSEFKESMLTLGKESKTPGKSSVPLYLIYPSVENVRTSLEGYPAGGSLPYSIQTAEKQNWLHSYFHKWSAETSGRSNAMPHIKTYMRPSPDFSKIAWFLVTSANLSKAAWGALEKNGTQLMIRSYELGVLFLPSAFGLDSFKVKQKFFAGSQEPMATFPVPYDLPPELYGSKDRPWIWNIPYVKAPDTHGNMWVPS
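Recombinant human Tdp1 (E. coli-expressed, 1 nM final) preincubated with compounds 15 min at room temperature, then 5'-biotin/3'-phosphotyrosine-FITC DNA substrate (15 nM final) added for 5 min. AlphaScreen beads (10 ug/ml final) added 10 min; cleavage lowers signal.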
Active calls of the source: *; i = inactive; ? = inconclusive; / = no result given; [ ] = remark or other dose. A selection: hits, their analogues and other compounds. The true share with any hit is near 18%. Unless noted, calls come from the whole dose curve; as a rule, active = well fitted curve in the direction sought with a large enough effect; inconclusive = small, poorly fitted or top-dose-only effect, or another doubt; inactive = no such curve, though single readings can be large; an effect the other way counts as inactive or inconclusive.

SMILES	IL1B secr inh	TGFb inhibitor	DT40 TDP1 no CPT	HepG2 tox	TDP1 cell CPT	TDP1 inh
O=C(NNC(=O)c1cc(Br)ccc1Cl)c1csc(N2CCOCC2)n1	i	5.2%	1.5%	5.9%	-0.6%	4.4%
COc1ccc(CNC(=O)CN(C(=O)CCC(=O)Nc2ccccn2)c2ccc(C)cc2)cc1	-11.4	-22.2%	-20.8%	-31.3%	-1.3%	10.9%
COc1ccc(C(=O)NCc2nnc(SCC(=O)NC3CCCCC3)o2)cc1	-6.7	4.0%	20.6%	9.1%	-2.8%	1.5%
COc1cccc(-c2nc3cc4c(cc3cc2CN(C(=O)c2csc(C)n2)C2CC2)CCC4)c1OC	/	/	23.1µM*	/	-12.3%[9.04 µM]	/
Cc1ccc(-c2cc(C(=O)NCCc3ccccc3)c3c(-c4ccc(C)cc4)[nH]nc3n2)cc1	/	/	9.2µM*	-6.8%	?	5.3%
CCOc1ccc(N(CC(=O)NCCc2ccccc2)C(=O)c2csnn2)cc1	-3.4	-15.7%	1.5%	6.6%	-17.4%	/
O=C(COC(=O)c1ncc(Cl)c(Cl)c1Cl)NCCc1ccccc1	-28.7	?	0.3%	-13.2%	-2.5%	0.4%
CCS(=O)(=O)c1nc(S(=O)(=O)c2ccc(C)cc2)c(N2CCN(CCO)CC2)s1	-4.5	8.9%	16.3%	7.3%	3.6%	0.7%
CC(C)(CNC(=O)c1cccc(F)c1)CNC(=O)c1cccc(F)c1	0.5	2.2%	18.4µM*	3.9%	?	/
Cc1ccccc1N=Nc1c(O)n(C)c2ccccc12	19.5	-12.2%	23.1µM*	-15.5%	?	1.8%
COC(=O)c1cc2oc3ccccc3c2n1Cc1nc(-c2cccc(C)c2)oc1C	/	-2.9%	-7.2%	-7.0%	-13.2%	6.8%
Cc1cnc(C(=O)OC(C)C(=O)NC2CCCc3ccccc32)cn1 (stereo not given)	10.9	-1.9%	-3.6%	-7.3%	24.5%	-10.8%
NS(=O)(=O)c1ccc(N2N=C(c3ccccc3)CC2c2ccc(F)cc2)cc1 (stereo not given)	-61.2*	?	?	-96.2%	?	-2.8%
Cc1c(NC(=O)/C(C#N)=C/c2ccc(-c3cccc(Cl)c3)o2)c(=O)n(-c2ccccc2)n1C	-11.8	-21.5%	20.6µM*	-22.1%	?	4.2%
COc1ccccc1Nc1c2c(nc3ccc(NC(=O)c4cccc(OC)c4OC)cc13)CCCC2	/	?	13µM*	-56.6%	5.8µM*	11.8%
Nc1ccc(Cl)cc1[N+](=O)[O-]	/	/	/	/	/	10.4%
Cc1ccc2c(c1)N(C(=O)CCC(=O)NCCCN1CCC(Cc3ccccc3)CC1)CCO2	-28.2	?	18.4µM*	-51.5%	?	/
Cc1nc(Nc2ccc(F)cc2)nc(Nc2ccc(F)cc2)c1[N+](=O)[O-]	18.3	-16.1%	?	-32.8%	?	6.8%
CC(Oc1ccc(C(C)(C)C)cc1)c1ccnc2nc(/N=C/N(C)C)nn12 (stereo not given)	-3.3	-11.6%	?	-31.1%	15.8µM*	2.8%
CN(C)CCN(C(=O)c1ccc2c(c1)OCCO2)c1nc2cc3c(cc2s1)OCO3	-53.8*	0.2%	-12.2%	-7.6%	-10.0%	6.9%
COc1cccc(CN(C(=O)c2oc3ccc(Br)cc3c2C)C2CCS(=O)(=O)C2)c1 (stereo not given)	/	?	16.4µM*	-25.7%	14.6µM*	3.7%
CCCCCCCN1C(Nc2ccccc2)=NC[C@@H]1Cc1ccccc1	-15.7	?	18.4µM*	-42.4%	?	/
COC(=O)c1ccc2[nH]c3cccc(/C(=C/c4ccccc4)c4ccccc4)c3c2c1	-58.1*	?	?	-112.3%	?	/
CCOc1ccc(CCNC(=O)C2CCCN(c3nnc(C)c4c(C)n(-c5ccccc5)nc34)C2)cc1 (stereo not given)	/	-25.2%	?	-47.3%	20.6µM*	5.6%
Cn1c(NC(=O)c2ccccc2F)c(-c2cccs2)c(=O)c2ccccc21	-25.5	9.6%	-13.4%	-3.4%	?	/
SMILES	IL1B secr inh	TGFb inhibitor	DT40 TDP1 no CPT	HepG2 tox	TDP1 cell CPT	TDP1 inh
COc1cc(/C=N/NC(N)=S)ccc1OCC(=O)N1CCOCC1	27.8	4.3%	0.1%	-18.8%	5.8%	0.0%
CN1CCCN(C(c2ccccc2)c2ccc(Cl)cc2)CC1 (stereo not given)	-29.1	?	5.96µM*	-68.3%	?	9.6%
CCC1=C2CC[C@H]3C(=O)N(C)C(=O)[C@H]3[C@H]2[C@@]2(Cc3ccccc3)C(=NCCc3c[nH]c4ccccc34)OC(=O)N2C1=O	/	/	/	/	/	12.9%
COCC(=O)Nc1nnc(COc2ccc(Cl)cc2)s1	-0.5	0.0%	-9.7%	-16.3%	-8.8%	2.5%
CCOC(=O)CC(NS(=O)(=O)c1ccc2[nH]c3c(c2c1)CCCC3)c1ccccc1Cl (stereo not given)	/	20µM*	?	-47.9%	18.4µM*	5.7%
CC1=C(/C=C/C(C)=C/C=C/C(C)=C\C=O)C(C)(C)CCC1	/	/	/	/	/	14.4%
COc1ccc(C2=NS(=O)(=O)N(C)C(C(=O)NC3CCCC3)=C2)cc1	18.0	-1.2%	?	-28.4%	-9.1%	/
O=C(Cn1nnc(-c2ccc3c(c2)OCO3)n1)Nc1ccccc1C(=O)O	15.9	-0.7%	-3.7%	-18.8%	-9.4%	-17.1%
Cc1cc2c(s1)c1cnn(Cc3ccc(Cl)cc3)c(=O)c1n2C	/	/	/	/	/	35.5µM*
CCc1cc(=O)oc2cc(C)cc(OCC(=O)N3CCC(C(=O)NC(C)C)(c4ccccc4)CC3)c12	?	-20.3%	20.6µM*	-16.5%	23.1µM*	2.6%
CC(=O)Nc1cc(C(=O)N2CCN(C(=O)c3ccco3)CC2)cc2ncn(CCc3ccccn3)c12	/	/	-6.0%	/	-12.5%[9.04 µM]	/
O=C(NCCC(=O)N1CCN(c2ccc(F)cc2)CC1)c1ccco1	-3.4	-2.1%	-27.1%	2.9%	-9.6%	/
CCN(CC)CCCNC(=O)c1cc2c(=O)n(CC)c3ccccc3c2s1	-57.0*	22.9%	?	-43.2%	?	/
O=C(Nc1cccc(Cl)c1Cl)c1cc(S(=O)(=O)NCCc2ccccc2)ccc1F	-5.9	?	?	-69.1%	?	-2.6%
O=C(CSc1nc2c(c(=O)[nH]1)CCCC2)Nc1cccc(O)c1	/	-0.9%	?	-6.0%	-24.6%	5.7%
Cc1onc(-c2ccccc2)c1C(=O)N1CCC(C)(C(=O)O)C1 (stereo not given)	8.9	34.4%	-16.0%	5.0%	-7.8%	/
O=C(NNC(=O)c1cc(S(=O)(=O)N2CCOCC2)c(Cl)cc1Cl)c1ccccc1F	-9.3	12.2%	?	-0.7%	-11.2%	0.6%
O=C(NCCc1ccccc1)C(=O)NCC1OCCN1S(=O)(=O)c1ccc(Br)cc1 (stereo not given)	5.9	7.2%	16.4µM*	1.4%	?	2.2%
O=c1oc2ccccc2n1CCCOc1ccccc1Cl	/	-6.4%	?	0.2%	-19.7%	-10.1%
FC(F)(F)c1ccc(N2CCOCC2)c(Nc2nc3ccccc3n3cnnc23)c1	-61.2*	-11.5%	?	2.8%	?	1.0%
